The supplement of paper PMC11732987, “Enantioselective OTUD7B fragment discovery through chemoproteomics screening and high-throughput optimisation” (Communications Chemistry, 2025)

Tests used:
Experiment in all cases: log2 ratio of Biotin-Ahx-Ub-VS probe labelling (fragment/DMSO); higher = less target engagement (more negative = stronger competition), active = hit call of the paper (q ≤ 0.05, log2 ratio ≤ -1)
Settings in all cases: compound concentration: 200 uM; treatment time: 3 h
USP34 = USP34 (UniProt Q70CQ2)
Chain of USP34 (Q70CQ2 whole entry, the tested form may be a part): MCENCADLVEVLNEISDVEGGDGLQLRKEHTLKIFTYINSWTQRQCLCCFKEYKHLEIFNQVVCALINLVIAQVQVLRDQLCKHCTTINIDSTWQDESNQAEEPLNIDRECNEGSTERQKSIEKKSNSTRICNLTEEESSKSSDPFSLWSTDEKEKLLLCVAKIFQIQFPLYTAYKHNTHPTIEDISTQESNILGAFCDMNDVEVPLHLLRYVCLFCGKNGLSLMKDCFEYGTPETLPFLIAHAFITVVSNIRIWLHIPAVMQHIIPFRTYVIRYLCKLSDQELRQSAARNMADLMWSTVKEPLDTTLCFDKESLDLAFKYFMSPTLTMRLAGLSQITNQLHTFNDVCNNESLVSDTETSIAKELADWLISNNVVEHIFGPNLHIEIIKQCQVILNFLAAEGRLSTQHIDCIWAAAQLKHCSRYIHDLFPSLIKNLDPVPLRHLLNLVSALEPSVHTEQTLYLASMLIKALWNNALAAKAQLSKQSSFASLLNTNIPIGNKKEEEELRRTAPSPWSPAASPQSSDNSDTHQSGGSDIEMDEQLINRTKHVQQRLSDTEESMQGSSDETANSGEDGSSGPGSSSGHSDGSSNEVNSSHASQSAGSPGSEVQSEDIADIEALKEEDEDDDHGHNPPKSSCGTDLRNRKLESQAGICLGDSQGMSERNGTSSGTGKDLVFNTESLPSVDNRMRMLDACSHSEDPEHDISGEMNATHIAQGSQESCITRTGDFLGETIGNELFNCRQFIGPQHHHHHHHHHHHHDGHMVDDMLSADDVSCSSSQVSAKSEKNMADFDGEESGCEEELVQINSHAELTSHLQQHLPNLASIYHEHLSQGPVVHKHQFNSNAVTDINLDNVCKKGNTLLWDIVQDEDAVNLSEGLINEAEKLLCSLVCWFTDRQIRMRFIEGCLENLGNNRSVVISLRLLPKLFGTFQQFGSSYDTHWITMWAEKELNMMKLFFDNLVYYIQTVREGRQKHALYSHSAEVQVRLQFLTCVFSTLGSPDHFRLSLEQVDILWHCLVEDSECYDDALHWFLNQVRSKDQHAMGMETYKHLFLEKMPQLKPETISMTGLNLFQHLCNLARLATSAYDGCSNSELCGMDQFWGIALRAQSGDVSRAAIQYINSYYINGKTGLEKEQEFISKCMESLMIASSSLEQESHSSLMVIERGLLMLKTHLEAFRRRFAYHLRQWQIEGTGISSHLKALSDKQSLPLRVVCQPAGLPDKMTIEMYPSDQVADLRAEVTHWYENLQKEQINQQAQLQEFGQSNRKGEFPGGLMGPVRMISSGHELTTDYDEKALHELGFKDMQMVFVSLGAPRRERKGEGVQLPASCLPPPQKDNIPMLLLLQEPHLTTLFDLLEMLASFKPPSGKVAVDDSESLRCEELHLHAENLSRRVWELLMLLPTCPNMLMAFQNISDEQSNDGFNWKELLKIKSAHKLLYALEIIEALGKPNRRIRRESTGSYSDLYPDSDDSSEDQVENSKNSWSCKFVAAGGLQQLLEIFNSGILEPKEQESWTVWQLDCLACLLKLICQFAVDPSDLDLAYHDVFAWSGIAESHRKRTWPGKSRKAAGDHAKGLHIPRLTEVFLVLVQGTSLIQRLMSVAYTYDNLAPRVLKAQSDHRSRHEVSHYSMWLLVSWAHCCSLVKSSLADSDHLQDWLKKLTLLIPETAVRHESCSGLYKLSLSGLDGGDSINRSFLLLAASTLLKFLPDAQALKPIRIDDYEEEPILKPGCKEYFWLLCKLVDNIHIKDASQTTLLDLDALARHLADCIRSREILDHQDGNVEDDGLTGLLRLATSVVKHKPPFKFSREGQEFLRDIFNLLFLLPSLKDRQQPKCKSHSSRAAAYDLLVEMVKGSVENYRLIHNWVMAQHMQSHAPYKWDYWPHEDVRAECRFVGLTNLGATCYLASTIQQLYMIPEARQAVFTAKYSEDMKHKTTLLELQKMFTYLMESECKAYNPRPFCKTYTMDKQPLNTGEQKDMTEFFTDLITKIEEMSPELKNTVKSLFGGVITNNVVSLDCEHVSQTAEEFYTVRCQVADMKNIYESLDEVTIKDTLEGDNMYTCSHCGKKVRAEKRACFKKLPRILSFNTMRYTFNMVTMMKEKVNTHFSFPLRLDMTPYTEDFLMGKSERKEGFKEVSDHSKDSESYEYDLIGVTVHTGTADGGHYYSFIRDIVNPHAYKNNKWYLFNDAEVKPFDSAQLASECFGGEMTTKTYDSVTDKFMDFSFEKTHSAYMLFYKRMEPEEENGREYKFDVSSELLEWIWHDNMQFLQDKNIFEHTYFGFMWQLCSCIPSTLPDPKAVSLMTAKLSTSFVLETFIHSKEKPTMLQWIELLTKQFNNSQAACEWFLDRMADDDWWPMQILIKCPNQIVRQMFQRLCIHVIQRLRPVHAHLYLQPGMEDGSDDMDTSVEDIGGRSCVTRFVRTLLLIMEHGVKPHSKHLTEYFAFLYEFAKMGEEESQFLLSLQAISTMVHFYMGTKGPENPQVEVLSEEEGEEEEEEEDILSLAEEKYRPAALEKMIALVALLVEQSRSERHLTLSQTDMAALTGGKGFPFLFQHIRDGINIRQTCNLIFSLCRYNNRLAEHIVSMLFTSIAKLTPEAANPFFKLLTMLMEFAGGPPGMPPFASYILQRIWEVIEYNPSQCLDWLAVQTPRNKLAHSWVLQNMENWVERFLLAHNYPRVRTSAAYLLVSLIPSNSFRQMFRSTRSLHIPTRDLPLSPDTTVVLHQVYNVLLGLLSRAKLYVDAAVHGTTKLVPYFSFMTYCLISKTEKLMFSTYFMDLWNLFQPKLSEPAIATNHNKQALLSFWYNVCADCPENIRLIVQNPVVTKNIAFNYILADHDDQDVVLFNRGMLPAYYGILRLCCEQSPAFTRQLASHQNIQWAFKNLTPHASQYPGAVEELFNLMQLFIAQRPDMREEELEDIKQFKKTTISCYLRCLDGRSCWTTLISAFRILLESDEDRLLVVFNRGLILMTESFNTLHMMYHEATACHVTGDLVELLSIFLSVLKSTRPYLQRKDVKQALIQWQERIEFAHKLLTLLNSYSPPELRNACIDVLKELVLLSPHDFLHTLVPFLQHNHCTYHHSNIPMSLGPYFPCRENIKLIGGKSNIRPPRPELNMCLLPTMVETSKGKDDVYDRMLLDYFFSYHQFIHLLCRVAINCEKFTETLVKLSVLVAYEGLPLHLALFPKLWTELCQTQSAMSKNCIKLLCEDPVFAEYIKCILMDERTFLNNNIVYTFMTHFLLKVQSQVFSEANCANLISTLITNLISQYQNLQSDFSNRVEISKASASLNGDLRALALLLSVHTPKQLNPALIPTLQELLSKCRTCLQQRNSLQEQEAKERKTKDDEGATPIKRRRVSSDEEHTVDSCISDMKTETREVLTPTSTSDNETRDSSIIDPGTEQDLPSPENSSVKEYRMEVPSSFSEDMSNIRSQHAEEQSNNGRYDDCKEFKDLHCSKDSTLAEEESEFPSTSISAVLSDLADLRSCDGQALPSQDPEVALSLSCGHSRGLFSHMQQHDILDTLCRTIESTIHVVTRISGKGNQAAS
In short: (§1)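 Average log2 ratios of fragment over vehicle were obtained by unpaired t-test from global-median-normalised Spectronaut label-free quantities. Proteins with ≥2 unique peptides were included. HEK293T lysate (495 µg per sample) was treated in triplicate with fragment at 200 µM or vehicle for 3 h, then with Biotin-Ahx-Ub-VS at 0.5 µM final for 1 h, and labelled DUBs were NeutrAvidin-enriched and run by diaPASEF LC-MS/MS.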

USP36 = target: T1, USP36 (UniProt Q9P275)
T1 sequence (whole entry): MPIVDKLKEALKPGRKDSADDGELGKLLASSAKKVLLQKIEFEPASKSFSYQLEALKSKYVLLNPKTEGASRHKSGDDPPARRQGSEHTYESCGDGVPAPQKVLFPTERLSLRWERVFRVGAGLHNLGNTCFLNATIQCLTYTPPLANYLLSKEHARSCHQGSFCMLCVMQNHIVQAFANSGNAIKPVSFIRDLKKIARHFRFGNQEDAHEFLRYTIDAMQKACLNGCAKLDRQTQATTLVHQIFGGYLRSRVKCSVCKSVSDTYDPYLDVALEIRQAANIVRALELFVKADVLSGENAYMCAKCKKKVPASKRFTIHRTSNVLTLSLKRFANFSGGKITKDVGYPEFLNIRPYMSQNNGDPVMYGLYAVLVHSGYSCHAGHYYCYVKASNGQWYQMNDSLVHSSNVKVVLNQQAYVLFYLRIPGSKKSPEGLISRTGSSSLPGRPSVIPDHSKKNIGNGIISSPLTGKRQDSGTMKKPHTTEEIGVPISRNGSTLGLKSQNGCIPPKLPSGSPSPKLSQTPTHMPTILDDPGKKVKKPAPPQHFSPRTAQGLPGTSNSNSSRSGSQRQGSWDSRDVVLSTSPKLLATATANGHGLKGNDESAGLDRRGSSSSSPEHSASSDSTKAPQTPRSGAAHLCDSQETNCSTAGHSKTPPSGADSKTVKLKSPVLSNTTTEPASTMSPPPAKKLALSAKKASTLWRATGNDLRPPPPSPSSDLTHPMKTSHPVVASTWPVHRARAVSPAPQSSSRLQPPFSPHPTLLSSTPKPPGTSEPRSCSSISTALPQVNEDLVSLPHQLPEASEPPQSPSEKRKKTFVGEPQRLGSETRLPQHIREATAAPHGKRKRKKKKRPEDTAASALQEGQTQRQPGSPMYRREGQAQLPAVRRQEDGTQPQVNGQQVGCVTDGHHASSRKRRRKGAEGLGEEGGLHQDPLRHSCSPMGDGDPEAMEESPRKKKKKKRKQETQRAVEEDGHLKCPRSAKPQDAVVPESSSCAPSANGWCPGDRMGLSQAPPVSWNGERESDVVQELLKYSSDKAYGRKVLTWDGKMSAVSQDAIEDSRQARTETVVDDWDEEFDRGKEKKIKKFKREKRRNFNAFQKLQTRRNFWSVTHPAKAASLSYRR
In short: as §1

USP38 = target: T2, USP38 (UniProt Q8NB14)
T2 sequence (whole entry): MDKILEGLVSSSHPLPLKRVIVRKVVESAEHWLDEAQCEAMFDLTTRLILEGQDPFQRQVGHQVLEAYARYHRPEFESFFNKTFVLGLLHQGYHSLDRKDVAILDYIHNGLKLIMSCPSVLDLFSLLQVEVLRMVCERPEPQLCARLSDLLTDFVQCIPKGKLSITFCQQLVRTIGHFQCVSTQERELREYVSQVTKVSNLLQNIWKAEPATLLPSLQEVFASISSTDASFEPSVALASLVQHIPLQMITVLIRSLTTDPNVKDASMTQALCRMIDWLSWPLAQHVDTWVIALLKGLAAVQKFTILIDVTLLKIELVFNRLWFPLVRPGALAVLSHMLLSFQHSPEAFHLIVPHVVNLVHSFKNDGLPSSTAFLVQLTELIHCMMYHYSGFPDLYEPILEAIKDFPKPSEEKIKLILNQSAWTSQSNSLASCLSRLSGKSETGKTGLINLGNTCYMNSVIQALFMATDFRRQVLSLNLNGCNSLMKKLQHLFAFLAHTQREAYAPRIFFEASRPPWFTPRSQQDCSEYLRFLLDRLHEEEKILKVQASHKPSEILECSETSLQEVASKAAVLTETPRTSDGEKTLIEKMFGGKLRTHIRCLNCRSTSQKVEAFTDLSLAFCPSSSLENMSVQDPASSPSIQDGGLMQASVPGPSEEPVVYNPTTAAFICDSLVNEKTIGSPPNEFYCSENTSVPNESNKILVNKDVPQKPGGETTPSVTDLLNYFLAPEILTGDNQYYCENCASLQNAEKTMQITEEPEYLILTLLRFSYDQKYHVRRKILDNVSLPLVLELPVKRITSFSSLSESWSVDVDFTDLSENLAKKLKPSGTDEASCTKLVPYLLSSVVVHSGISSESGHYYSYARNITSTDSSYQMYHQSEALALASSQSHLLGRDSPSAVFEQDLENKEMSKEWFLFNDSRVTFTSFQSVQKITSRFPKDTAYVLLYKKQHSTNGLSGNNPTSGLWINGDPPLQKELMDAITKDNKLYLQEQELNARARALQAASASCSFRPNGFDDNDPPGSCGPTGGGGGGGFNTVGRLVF
In short: as §1

USP39 = target: T3, USP39 (UniProt Q53GS9)
T3 sequence (whole entry): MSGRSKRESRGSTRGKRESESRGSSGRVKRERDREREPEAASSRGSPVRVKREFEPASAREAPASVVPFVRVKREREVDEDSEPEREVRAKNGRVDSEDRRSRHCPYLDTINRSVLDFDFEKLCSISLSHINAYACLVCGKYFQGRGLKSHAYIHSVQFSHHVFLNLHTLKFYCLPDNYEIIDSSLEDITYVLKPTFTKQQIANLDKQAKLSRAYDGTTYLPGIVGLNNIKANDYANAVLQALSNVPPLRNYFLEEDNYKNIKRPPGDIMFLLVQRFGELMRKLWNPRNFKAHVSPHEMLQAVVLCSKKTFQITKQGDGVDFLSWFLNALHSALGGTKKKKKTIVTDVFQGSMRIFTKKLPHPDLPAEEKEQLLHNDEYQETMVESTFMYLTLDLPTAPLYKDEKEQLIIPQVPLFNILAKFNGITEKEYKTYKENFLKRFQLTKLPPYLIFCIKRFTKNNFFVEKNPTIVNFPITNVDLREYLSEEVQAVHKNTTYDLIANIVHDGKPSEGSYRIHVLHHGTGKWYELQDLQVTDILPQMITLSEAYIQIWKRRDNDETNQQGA
In short: as §1

USP4 = target: T4, USP4 (UniProt Q13107)
T4 sequence (whole entry): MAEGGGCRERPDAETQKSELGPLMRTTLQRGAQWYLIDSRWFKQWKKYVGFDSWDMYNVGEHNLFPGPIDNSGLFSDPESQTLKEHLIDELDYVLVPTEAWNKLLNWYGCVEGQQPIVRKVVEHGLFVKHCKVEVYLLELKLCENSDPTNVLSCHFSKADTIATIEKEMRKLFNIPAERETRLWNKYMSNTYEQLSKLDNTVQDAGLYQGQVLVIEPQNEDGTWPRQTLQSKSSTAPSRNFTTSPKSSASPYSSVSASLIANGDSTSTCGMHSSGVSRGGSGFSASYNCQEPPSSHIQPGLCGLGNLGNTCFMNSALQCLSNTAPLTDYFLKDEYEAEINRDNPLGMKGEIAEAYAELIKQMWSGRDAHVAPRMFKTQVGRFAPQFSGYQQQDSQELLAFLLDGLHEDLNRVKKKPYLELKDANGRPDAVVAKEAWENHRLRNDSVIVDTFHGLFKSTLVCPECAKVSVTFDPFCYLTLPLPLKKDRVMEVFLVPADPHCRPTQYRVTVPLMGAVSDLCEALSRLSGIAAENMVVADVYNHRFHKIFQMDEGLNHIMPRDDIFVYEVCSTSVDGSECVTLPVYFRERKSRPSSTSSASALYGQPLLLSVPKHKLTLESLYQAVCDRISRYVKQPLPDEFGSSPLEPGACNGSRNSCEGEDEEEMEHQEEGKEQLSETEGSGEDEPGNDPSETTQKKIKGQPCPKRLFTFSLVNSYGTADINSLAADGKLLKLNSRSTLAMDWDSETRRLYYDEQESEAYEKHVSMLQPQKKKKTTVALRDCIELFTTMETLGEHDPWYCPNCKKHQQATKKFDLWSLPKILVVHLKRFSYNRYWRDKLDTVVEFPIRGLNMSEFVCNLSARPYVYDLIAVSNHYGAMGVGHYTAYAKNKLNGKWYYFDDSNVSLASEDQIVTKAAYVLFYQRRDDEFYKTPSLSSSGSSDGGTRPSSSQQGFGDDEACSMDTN
In short: as §1

Measured: log2 ratio of Biotin-Ahx-Ub-VS probe labelling

Cl.Cn1nccc1C(NC(=O)CCl)c1ccccc1 (stereo not given)
inactive: USP34 -0.0966 | USP36 0.193 | USP38 -0.0261 | USP39 0.0185 | USP4 -0.116
